An excerpt weighted towards active compounds, which were near 12% of everything screened.
SARS PLpro yeast – blocks SARS-CoV papain-like protease in a yeast assay; S. cerevisiae expressing SARS-CoV PLpro, growth rescue; Potency, µM (titrated, usually from 32.9 µM), for inactives: top-dose activity, positive = growth rescue, hits mostly activators; 330,000 compounds, 0.19% hits; calls by dose curve; further: 0% is about no effect; nearly all actives have a fitted effect of over 55% in size
NS1 function inh – blocks influenza NS1 protein function. Potency, µM (highest dose often 46.1 µM), for inactives: at the highest dose activity, positive = more growth. 270,000 compounds, 0.4% hits. AID 2326; calls by dose curve; further: actives are rising curves; nearly all actives have a fitted effect of over 50% in size
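S. cerevisiae expressing influenza A NS1, grown in glucose, washed, then diluted 1:100 into pH 6.0 -URA galactose medium with 23 nl compound. Growth recovery read as OD600; NS1-free strain serves as control.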
Pf growth 48h – inhibits P. falciparum growth in the first generation, 48 h; P. falciparum luciferase growth in erythrocytes, 48 h; Potency, µM (highest dose often 28.7 µM), for inactives: at the top dose activity change, negative = inhibition, most hits filed as inhibitors; 310,000 compounds, 5.9% hits; AID 504832; further: on the % scale 0 is the no-effect control and ±100 the full control effect
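Parasite viability was followed by luminescence of a genomically integrated firefly luciferase. Cultures held 0.1% parasitemia at 2% hematocrit (final), incubated under 5% CO2 at 37 C.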
HCV inh – inhibitors of hepatitis C virus infection; Potency, µM (top dose mostly 41.8 µM), for inactives: at the highest dose activity change, negative = inhibition, actives largely listed as inhibitors; AID 651820; Huh7.5.1 HCVcc-Cre infection, luciferase reporter, 44 h; 340,000 compounds, 3.4% hits; further: on the % scale 0 is the no-effect control and ±100 the full control effect
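Cells (1,000/well) were plated 4 h before compound, then infected with HCVcc-Cre virus (~0.5 moi). After 44 h further culture, infection was read as luciferase luminescence following a 15 min substrate incubation at room temperature.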
Pf growth 96h – P. falciparum growth inhibition at 96 hours; P. falciparum luciferase reporter growth, 96 h; Potency, µM (doses to about 28.7 µM), inactives show at the highest dose activity change, negative = inhibition, usual class: inhibitors; 320,000 compounds, 6.9% hits; further: on the % scale 0 is the no-effect control and ±100 the full control effect
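Luminescence readout: decreased luciferase signal marks inhibited growth of reporter-expressing P. falciparum in infected red cells (2% hematocrit, 0.05% parasitemia final), exposed to compound two generations (96 h, 37 C, 5% CO2).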
AMA1 RON2 block – inhibitors of Plasmodium falciparum AMA1-RON2 interaction. AlphaScreen AMA1-biotinylated RON2 peptide binding. Potency, µM (top dose mostly 58.2 µM), for inactives: at the top dose activity change, negative = inhibition, actives largely listed as inhibitors. 360,000 compounds, 0.2% hits. AID 720542;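 further: 0% = vehicle wells and -100% = peptide control; nearly all actives have a fitted effect of over 45% in size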
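AMA1 (3D7) with his tag at 25 nM final met compounds first, then biotinylated RON2 peptide at 25 nM; detection used donor plus acceptor beads, 10 µg/mL apiece, read by AlphaScreen after 30 min at room temperature.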
* hit, by the source's call; ? = inconclusive; . = no result given; [ ] = another dose, or the depositor's remark. Unless noted, the call rests on the fitted dose curve; in most records, active means well fitted curve in the direction sought with a large enough effect; inconclusive means small, poorly fitted or top-dose-only effect, or another doubt; inactive means no such curve, though single readings can be large; an effect the other way counts as inactive or inconclusive. Potency means the concentration at half of the fitted maximal effect.

SMILES | SARS PLpro yeast | NS1 function inh | Pf growth 48h | HCV inh | Pf growth 96h | AMA1 RON2 block
Cc1cc(C(=O)N2CCCC(N3CCN(c4cccc(C(F)(F)F)c4)CC3)C2)c(C)o1 (configuration not stated) | 13.7% | -4.1% | -4.0% | 12.6µM* | 21.1% | -4.0%
O=C1C(=O)N(CCN2CCOCC2)C(c2ccccc2F)/C1=C(\O)c1ccc(S(=O)(=O)N2CCOCC2)cc1 (configuration not stated) | 0.7% | 4.2% | 27.4% | 18.5% | -27.0% | -9.0%
COc1ccc(CCNC(=O)CSc2nn3c(=O)c(C)nnc3s2)cc1OC | -3.0% | 4.1% | 5.22µM* | 3.4% | 0.208µM* | 140.8%
COc1ccc(C(=O)N/N=C/c2ccc(OC)c(COc3c(F)c(F)cc(F)c3F)c2)cc1 | -0.7% | -7.3% | 3.7% | 2.24µM* | 0.0% | -16.1%
Cc1ccc([C@H]2C(C(=O)O)=CC[C@@H](c3ccc4c(c3)OCO4)N2S(=O)(=O)c2ccc(C)cc2)cc1 | -1.3% | . | . | -6.4% | . | 2.1%
O=C(NC1CCCCC1)C(c1ccc2ncccc2c1)N(Cc1ccccc1)C(=O)c1ccc2c(c1)OCCO2 (configuration not stated) | -2.9% | 0.6% | 13.1µM* | ? | 10.4µM* | -5.0%
c1csc(-c2nc(NCC3CCCO3)c3ccccc3n2)c1 (configuration not stated) | -11.1% | -43.7% | -10.0% | ? | ? | -3.8%
CCOc1ccc(NC2=CC(=O)C(=O)c3ccccc32)cc1 | . | . | . | ? | . | -28.2%
OCC1(Cc2ccc(Cl)cc2)CCN(CC2CC=CCC2)CC1 (configuration not stated) | 0.0% | -2.1% | 6.57µM* | ? | 49.1% | -3.6%
c1ccc(OCCOCCOc2ccccc2)cc1 | . | . | . | 1.12µM* | . | 0.2%
CCCCn1nc(C(=O)Nc2nc3c(s2)CCCC3)c2ccccc2c1=O | 20.5% | 5.3% | ? | ? | 6.57µM* | -3.8%
Cc1cccc(N(C)C(=O)COc2cc(=O)n(C)c3ccccc23)c1 | 0.8% | ? | . | -7.7% | 21.3% | -2.1%
Cn1nc(C(=O)OCC(=O)Nc2sccc2C(N)=O)c2ccccc2c1=O | 0.1% | 1.8% | 26.8% | -19.6% | 21.2% | -1.7%
CCCn1c(=O)n(C)c(=O)c2c(SC(C)C(=O)NCC3CCCO3)nc(CC(C)C)nc21 (configuration not stated) | -0.9% | . | ? | ? | ? | 0.0%
O=C(OCc1cn([C@@H]2CN(Cc3cccs3)[C@@H](c3ccccc3)C[C@H]2O)nn1)c1ccccc1 | . | . | . | . | . | -0.2%
CCN(CC(=O)NCc1ccc(Cl)cc1)C(=O)/C=C/c1ccc(Cl)c([N+](=O)[O-])c1 | -2.9% | 14.0% | 15.5% | . | ? | -3.6%
CCCC(CCC(=O)Nc1cc([N+](=O)[O-])ccc1O)C(=O)O (configuration not stated) | 2.7% | . | 34.6% | 27.7% | 28.9% | 3.1%
C=CCOCCN(CC)CC | 1.2% | -1.9% | 2.2% | 6.9% | 31.6% | 16.8%
COc1cc(C2NC(=O)NC(O)(C(F)(F)F)C2C(=O)c2cccs2)ccc1O (configuration not stated) | 3.9% | 2.2% | 0.0% | -2.1% | 13.1µM* | 6.6%
CC(C)C1Nc2ccc(S(N)(=O)=O)cc2C2C=CCC21 (configuration not stated) | 3.0% | ? | ? | 11.2µM* | . | -5.2%
COc1ccccc1[C@]1(C)ON(c2ccccc2C(F)(F)F)C1=O | -0.1% | . | 1.04µM* | ? | 0.828µM* | 22.3%
CCCOP(=O)(OCCC)c1c([N+](=O)[O-])cc(C(F)(F)F)cc1[N+](=O)[O-] | -7.4% | -5.4% | . | -19.2% | 9.28µM* | -4.0%
